# Compound activity deposited in PubChem by National Center for Advancing Translational Sciences (NCATS).
# An excerpt weighted towards active compounds, which were near 2.3% of everything screened.
# Hsp90 Hop PPI: qHTS Assay for Disrupters of an Hsp90 Co-Chaperone Interaction; Hsp90 C-terminal peptide / TPR2A (Hop) interaction, human; Potency, µM (series often up to 57 µM), for the others: at the top dose activity change, negative = inhibition; AID 595, 2007; AlphaScreen TPR2A-His6 binding biotin-Hsp90 C-terminal peptide; 0.44% of 71,000 active; active means well fitted curve in either direction with a large enough effect; inconclusive means small, poorly fitted or top-dose-only effect, or another doubt; further: potency means the concentration at half of the fitted maximal effect; on the % scale 0 is the no-effect control and ±100 the full control effect
# BRCT PPI green: qHTS Assay for Inhibitors of BRCT-Phosphoprotein Interaction (Green Fluorophore) | Breast cancer type 1 susceptibility protein (Homo sapiens), P38398 | BRCA1 BRCT-phosphopeptide binding, green fluorescence polarization | Potency, µM (titrated, usually from 76.9 µM), without a hit: top-dose activity change, negative = inhibition, actives largely listed as inhibitors | 0.05% of 75,000 active | AID 875, 2007;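 further: potency means the concentration at half of the fitted maximal effect; plate controls were peptide without protein for full effect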
#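 Compounds were incubated for 12 min at room temperature with a complex of 100 nM fluorescein-tagged pBACH1 decapeptide and 250 nM His-tagged BRCT protein. Buffer was phosphate pH 7.3 with EDTA, DTT and Tween 20. Disruption of binding lowers the polarization signal.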
# TsaE inh: qHTS Assay for Inhibitors of YjeE; 0.05% of 71,000 active; AID 605, 2007; Potency, µM; tRNA threonylcarbamoyladenosine biosynthesis protein TsaE (Escherichia coli (strain …; purified YjeE enzyme, qHTS inhibition assay
#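 Purified YjeE (10 uM) with BODIPY Texas Red-labeled ADP probe (2 uM); compounds pin-transferred, 15 min at room temperature. Binding inhibition read as decreased fluorescence polarization; ADP titration as control.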
# Tau fil binding: qHTS Assay for Tau Filament Binding; Microtubule-associated protein tau (Homo sapiens), P10636; recombinant tau filaments, thioflavin S fluorescence, 15 h; filaments grown with octadecylsulfate alongside compound; Potency, µM (highest dose often 57.1 µM), for inactives: top-dose activity change, negative = inhibition; 2% of 71,000 active; AID 596, 2007;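 further: potency means the concentration at half of the fitted maximal effect; on the % scale 0 is the no-effect control and ±100 the full control effect; actives lower thioflavin S fluorescence by blocking filaments or displacing dye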
#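 Recombinant tau protein (human, 1 uM final) plus 30 uM ODS in HEPES pH 7.4 with NaCl, DTT and thioflavine S. Compound present from the start; fluorescence at 510 nm after 15 h, 37 C.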
# BRCT inh red: qHTS Assay for Inhibitors of BRCT-Phosphoprotein Interaction (Red Fluorophore) | BRCT-phosphopeptide binding, red fluorescence polarization | AID 892, 2007 | 0.03% of 75,000 active | Breast cancer type 1 susceptibility protein (Homo sapiens), P38398 | Potency, µM (series often up to 76.9 µM), without a hit: top-dose activity change, negative = inhibition, actives largely listed as inhibitors; further: on the % scale 0 is the no-effect control and ±100 the full control effect
#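 Fluorescence polarization: 100 nM His-tagged BRCA1 BRCT with 100 nM TAMRA-labelled phospho-BACH1 decapeptide, phosphate buffer pH 7.3 with 150 mM NaCl, DTT, 0.01% Tween 20; 12 min RT. Binding inhibition seen as FP decrease.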
# DNA Pol III inh: qHTS Assay for Inhibitors of DNA Polymerase III Holoenzyme System. 0.25% of 71,000 active. reconstituted DNA polymerase III holoenzyme replication, biochemical. Potency, µM (highest dose often 57.1 µM), for the others: at the highest dose activity change, negative = inhibition; further: potency means the concentration at half of the fitted maximal effect; on the % scale 0 is the no-effect control and ±100 the full control effect
#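 Reconstituted *E. coli* holoenzyme (0.35 nM Pol III, 1 nM beta, 154 nM SSB, 2 nM primase) was preincubated with compound for 15 min at RT. Synthesis on 1.4 nM ssM13Gori ran 35 min, then was stopped with PicoGreen/EDTA and read as dsDNA fluorescence.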
# Starred values were filed as active, the others as inactive; i = inactive; ? = inconclusive; nt = no result shown; ! = a repeat was not active; [ ] = another dose, or the depositor's remark. Unless noted, the call rests on the fitted dose curve; in most records, active means well fitted curve in the direction sought with a large enough effect; inconclusive means small, poorly fitted or top-dose-only effect, or another doubt; inactive means no such curve, though single readings can be large; an effect the other way counts as inactive or inconclusive.
SMILES,Hsp90 Hop PPI,BRCT PPI green,TsaE inh,Tau fil binding,BRCT inh red,DNA Pol III inh
c1ccc(-c2cc3c(ccc4nonc43)nn2)cc1,-11%[11 µM],-3%,i,3.2µM*,-2%,1%[11.4 µM]
Cc1cc(C)n(-c2nncc(-c3ccccc3)n2)n1,-27%,-5%,i,16µM*,1%,-5%
CCc1cccc2c3c([nH]c12)[C@](CC)(CC(=O)O)OCC3,-11%,nt,i,-4%,nt,-4%
CCSc1nnc(NC(=O)c2ccccn2)s1,7.9µM*,0%,i,1%,0%,-7%
N#Cc1c(-c2ccco2)cc(-c2cccnc2)nc1N,?,?,i,225%,?,32µM*
Nc1c(Cl)cc(Cl)cc1Cl,-1%,-2%,i,5%,0%,3%
Cc1ccc(S(=O)(=O)N2CCC(C(=O)N[C@@H](C)C(=O)Nc3ccc4c(c3)OCO4)CC2)cc1,-21%,-5%,i,10µM*,-1%,-5%
NC(=O)C1=CN([C@@H]2O[C@@H](COP(=O)(O)OP(=O)(O)OC[C@@H]3O[C@H](n4cnc5c(N)ncnc54)[C@@H](OP(=O)(O)O)[C@@H]3O)[C@H](O)[C@@H]2O)C=CC1,-11%,-5%,i,-3%,2%,-10%
Oc1ccccc1CNc1nc2ccccc2n1CCN1CCCCC1,-6%,-1%,i,14%,-4%,4%
N#CCCSC(=S)[C@H]1CCCC1=N,-1%[11 µM],-3%[15.4 µM],i,5%[11.4 µM],-1%[15.4 µM],8%[11.4 µM]
CC(C)CN1CCC2(CC1)CCN(C(=O)c1cnccn1)CC2,3%,-4%,i,4%,-1%,-5%
C[N+](C)(C)CCO,-4%,-1%[3.08 µM],i,1%,0%,-5%
COCc1cc(=O)[nH]c(Nc2nc(C)c3ccc(C)cc3n2)n1,-2%,2%,i,2%,-1%,-1%
CC(=O)N(OCc1ccccc1)[C@@H]1c2cc(C#N)ccc2OC(C)(C)[C@H]1O,nt,-3%,nt,nt,0%,nt
COc1ccc2cccc(N3CCN(CCNC(=O)c4ccc(F)cc4)CC3)c2c1,0%,0%,i,3%,-1%,-7%
O=C1CCCC2=C1C(c1ccco1)Nc1ccc(C(=O)c3ccccc3)cc1N2 (stereo not drawn),?,-3%,i,6.3µM*,-5%,-16%
CCCCCCCC/C=C\CCCCCCCC(=O)NCc1ccc(O)c(OC)c1,-1%,4%,i,40µM*,-2%,2%
OC12CCCCC1C(c1ccc3c(c1)OCO3)N(Cc1cccc(F)c1)CC2 (stereo not drawn),-5%,-1%,i,16µM*,0%,-6%
Cn1c(=O)oc2cc(S(=O)(=O)NCCC(=O)N3CCc4ccccc43)ccc21,0%,2%,i,16µM*,-1%,-8%
O=C(NCCCN1CCOCC1)c1ccc(-n2c(=O)c(=O)[nH]c3ccccc32)cc1,nt,0%,nt,nt,0%,nt
O=[N+]([O-])c1cccc2c(Br)[nH]nc12,-3%,-4%,i,40µM*!,-1%,-8%
CC(=C/C=C/C(C)=C/C=C/C=C(C)/C=C/C=C(C)/C=C/C(=O)O)/C=C/C(=O)O,-1%,-2%,i,25µM*,1%,-14%
Cc1nc2cncnc2n(Cc2ccccc2Cl)c1=O,-4%,0%,i,16µM*,2%,-3%
CCOc1cc(C2CC(=O)N3CN(C4CCCCC4)CSC3=C2C#N)ccc1O (stereo not drawn),-5%[2.3 µM],-1%,i,-19%,-1%,-3%
Cc1c(N2C(=O)c3ccc4c5c(ccc(c35)C2=O)CC4)c(=O)n(-c2ccccc2)n1C,-9%,-16%,i,16µM*,-26%,25µM*
SMILES,Hsp90 Hop PPI,BRCT PPI green,TsaE inh,Tau fil binding,BRCT inh red,DNA Pol III inh
COc1cccc(-c2nccc(NCc3ccccc3)n2)c1,25%,-1%,i,-16%,0%,-10%
N#CC1=C(N)SC2(CCCCC2)SC1c1ccccc1 (stereo not drawn),-2%,0%,i,20µM*,-2%,7%
COc1ccc(CNC(=O)c2cc3c(=O)n4ccccc4nc3n(Cc3ccco3)c2=N)cc1,-12%,-4%,i,229%,-9%,-17%
O=C(c1ccc(F)cc1)C1CCN(CCn2c(=O)[nH]c3ccccc3c2=O)CC1,1%,-2%,i,32µM*!,-1%,-7%
O=Nc1ccc2oc(=O)ccc2c1,-8%,-2%,i,-2%,-2%,-7%
CC(C)(C)c1ccc(-c2nnc3sc(-c4ccccn4)nn23)cc1,2µM*,0%,i,?,0%,-10%
CCOC(=O)N1CCN(c2nc(SC)nc3sc4c(c23)CC(C)(C)OC4)CC1,-9%,-2%,i,16µM*,0%,-7%
CCCCC,3%,-1%,i,7%,2%,1%
CCN(CC)c1ccc2c(c1)CCCN2,16µM*,-4%,i,25µM*,1%,-5%
Cc1c(N=CC=Nc2c(C)n(C)n(-c3ccccc3)c2=O)c(=O)n(-c2ccccc2)n1C,-5%[11 µM],-2%,i,-4%[11.4 µM],-1%,-1%[11.4 µM]
COc1ccccc1CCn1c(=O)c(-c2ccc(F)cc2)nc2cncnc21,-1%,-1%,i,-9%,0%,-1%
CCN1CCN(c2cc(C)c3cc(NC(=O)Cc4ccc(OC)c(OC)c4)ccc3n2)CC1,-1%,1%,i,-28%,2%,-7%
CCN1CCN(c2cc(C)c3cc(NC(=O)c4cnccn4)ccc3n2)CC1,-3%,-2%,i,10µM*,2%,-10%
O=C(O)c1cc(=O)c2ccc(Cl)cc2[nH]1,-6%,2%,i,?,-1%,-6%
Cc1nnc(SCC2=C(C(=O)O)N3C(=O)C(NC(=O)Cn4cnnn4)[C@@H]3SC2)s1 (stereo partly drawn),nt,-2%[3.08 µM],nt,nt,0%,nt
COC(=O)[C@@]1(Cc2ccc(OC)cc2)[C@H]2c3cc(C(=O)N4CCCC4)n(CCc4ccc(O)c(OC)c4)c3C[C@H]2CN1C(=O)c1ccccc1,-6%,-3%,i,3%,2%,2%
CCN1CCCC(OC(=O)C(c2ccccc2)c2ccccc2)C1 (stereo not drawn),nt,0%[3.08 µM],nt,nt,2%,nt
CCCCCCCCCCCCCCC/C=C\[C@H](O)[C@@H](NC(=O)CCCCCCCCCCCCC)OC (tested in a mixture with another compound),-3%,-2%,i,4%,2%,-5%
